# Experimental data: PubChem BioAssay AID1053126 (Broad Institute, 2014)
# Results with a measured potency or affinity are listed apart. Unmarked numbers belong to inactive results.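 How the source made its calls: active means cell killing with a fitted half-effect concentration at or below twice the top valid dose; inconclusive means flat curve with 30 to 70 percent drop, or poor fit; inactive means the rest.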
# Experiment: viability loss in HEK293T kidney cells – cell-based, ATP luminescence, cherry-pick, set 6, cytotoxicity control, dose response (AID 1053126);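 further: 0% = neutral control wells and -100% = mitoxantrone 10 µM positive control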
# Settings: CellTiter-Glo ATP luminescence, 72 h; series mostly up to 26 µM; activity change, negative = cytotoxicity: at the top concentration
row,Compound,"activity change, negative = cytotoxicity"
1,O=[N+]([O-])c1cccc(-c2n[nH]c(=S)n2-c2ccc(Br)cc2)c1,12.7%
2,CN1c2ccc(Cl)cc2C(=O)NC1C1CC=CCC1 (stereo not drawn),5.93%
3,Cn1c(=N)c(S(=O)(=O)c2ccccc2)cc2c(=O)n3ccccc3nc21,-19.3%
4,Cc1oc(/N=C/c2ccc(O)cc2O)c(C#N)c1C,-8.77%
5,Cc1ccc2nc3c(cc(S(=O)(=O)c4ccccc4)c(=N)n3Cc3ccco3)c(=O)n2c1,-15.9%
6,CC(C)c1ccc(/C=C2\Oc3c(ccc(O)c3CN3CCN(C)CC3)C2=O)cc1,-6.47%
7,O=c1oc2c(CN3CCN(CCO)CC3)c(O)ccc2cc1-c1ccccn1,-3.28%
8,Cc1ccc(S(=O)(=O)CCC(=O)OCC(=O)Nc2cccc(S(=O)(=O)N3CCCCC3)c2)cc1,-10.6%
9,Cc1nc2ccc(S(=O)(=O)Nc3ccc(-c4nc5cccnc5s4)cc3)cc2s1,31.4%
10,CCOCCCNc1c(CC)c(C)c(C#N)c2nc3ccccc3n12,-2.89%
11,CCOC(=O)c1cc2c(=O)n3ccccc3nc2n(CCCOC)c1=NC(=O)c1ccncc1,-4.62%
12,C#CCOc1ccc(C2C(C#N)=C(N)Oc3cc(O)ccc32)cc1 (stereo not drawn),7.8%
13,CCN1C=C(C(=O)OC)C(c2cccc(OC)c2OC)C(C(=O)OC)=C1,-2.69%
14,CCC(C)n1c(=N)c(C#N)cc2c(=O)n3cc(C)ccc3nc21 (stereo not drawn),5.65%
15,O=C(NS(=O)(=O)c1ccc(Cl)s1)c1ccccc1,-4.68%
16,CC1=C(C(=O)N2CCN(c3cc(C)ccc3C)CC2)C2(CCCCC2)OC1=O,-3.96%
17,CCc1cccc(OC2OC(CO)C(O)C(O)C2NC(C)=O)c1 (stereo not drawn),-15.4%
18,Cc1cc(=O)oc2cc(OC(=O)c3cncc(Br)c3)ccc12,-11.8%
19,COc1c(Cl)cc(-c2noc(C)c2C(=O)NCc2ccc3c(c2)OCO3)cc1Cl,-4.64%

row,Compound,"activity change, negative = cytotoxicity"
1,Cc1ccc2c(c1)N(C(=O)CCC(=O)NCCCN1CCOCC1)CC(C)O2 (stereo not drawn),-8.52%
2,CCOc1ccc(C2C(C#N)=C(N)Oc3cc(O)ccc32)cc1OCC (stereo not drawn),5.38%
3,O=C(O)c1ccc(-c2ccc(/C=C3\NC(=O)N(Cc4ccc(Cl)cc4)C3=O)o2)cc1,-3.02%
4,CCN(CC)Cc1c(O)c(Cl)cc2c(C)cc(=O)oc12,-0.263%
5,Cc1ccc(-n2c(C)cc(/C=N/NC(=O)Cn3c4ccccc4c(=O)c4ccccc43)c2C)cc1,23.8%
6,CC1CCCCC1NC(=O)CN1C(=O)c2cccc(N)c2C1=O (stereo not drawn),33.5%
7,Cc1cc(OC(=O)c2ccccc2Cl)ccc1N1C(=O)CCC1=O,37.2%
8,Clc1ccccc1C1=CC(c2ccco2)n2ncnc2N1 (stereo not drawn),-3.56%
9,NC(=O)c1cc([N+](=O)[O-])ccc1NCc1cccnc1,20.8%
10,Cc1ccc(O)c(NC(=S)NC(=O)COc2ccc(Br)cc2)c1,17.8%
11,CCCN1CCN(C(=O)c2ccc(CS(=O)c3ccc(Br)cc3)o2)CC1 (stereo not drawn),16.8%
12,O=C1CCc2cc(S(=O)(=O)NC(Cc3ccccc3)C(=O)NCCC3=CCCCC3)ccc2N1 (stereo not drawn),8.41%
13,C=Cc1ccc(Cn2c(C)c(C(=O)NCc3cccc(C)c3)sc2=O)cc1,-4.9%
14,O=C(O)C1=CC[C@@H](c2ccc(Cl)cc2)N(S(=O)(=O)c2ccc(Cl)cc2)[C@H]1c1ccc(F)cc1,-13.8%
15,CC(=O)NNc1cc(N2CCOCC2)nc(N2CCOCC2)n1,-6.77%
16,N#Cc1c2ccc(OCC(N)=O)cc2n2ccccc12,-5.42%
17,CC(=O)c1cccc(-c2ccnc3c2CC(C(=O)NCc2ccc(F)c(F)c2)O3)c1 (stereo not drawn),-11.2%
18,CCOC(=O)c1cc2c(=O)n3ccccc3nc2n(Cc2ccc(Cl)cc2)c1=N,7.6%
19,CSCCC1(C(=O)O)NC(c2ccccc2O)C2C(=O)N(C(C)C)C(=O)C21 (stereo not drawn),-7.06%
